Source: PubChem BioAssay (Tox21)
Results filed as inconclusive are left out. The source made the active and inactive calls. Unless noted, calls follow the shape of the full dose curve.

What was measured:
[1] = qHTS assay to identify small molecule antagonists of the sonic hedgehog signaling (Shh) pathway (AID 1259369); settings: NIH/3T3 Gli1-Luc reporter, Shh antagonist, luminescence 24 h; series mostly up to 92.4 µM; also: nearly all actives have a fitted effect of over 45% in size
In short: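 Antagonist mode: compound added to 3T3 Gli1-Luc cells followed by conditioned-medium stimulation, 24 h at 37 C, 5% CO2. Inhibition taken as loss of Gli1-driven luciferase luminescence.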

[2] = target: Estrogen receptor beta (Homo sapiens) (UniProt Q92731); test: qHTS assay to identify small molecule agonists of the estrogen receptor beta (ER-beta) signaling pathway (AID 1259377; active = well fitted activation curve with a large enough effect in the signal ratio in the repeat runs, not every such curve was filed as active; the % refers to the signal ratio); settings: ER-beta-UAS-bla HEK293T, beta-lactamase FRET ratio, 16 h; series mostly up to 92.4 µM
Estrogen receptor beta (Homo sapiens), sequence (Q92731 whole entry, looked up): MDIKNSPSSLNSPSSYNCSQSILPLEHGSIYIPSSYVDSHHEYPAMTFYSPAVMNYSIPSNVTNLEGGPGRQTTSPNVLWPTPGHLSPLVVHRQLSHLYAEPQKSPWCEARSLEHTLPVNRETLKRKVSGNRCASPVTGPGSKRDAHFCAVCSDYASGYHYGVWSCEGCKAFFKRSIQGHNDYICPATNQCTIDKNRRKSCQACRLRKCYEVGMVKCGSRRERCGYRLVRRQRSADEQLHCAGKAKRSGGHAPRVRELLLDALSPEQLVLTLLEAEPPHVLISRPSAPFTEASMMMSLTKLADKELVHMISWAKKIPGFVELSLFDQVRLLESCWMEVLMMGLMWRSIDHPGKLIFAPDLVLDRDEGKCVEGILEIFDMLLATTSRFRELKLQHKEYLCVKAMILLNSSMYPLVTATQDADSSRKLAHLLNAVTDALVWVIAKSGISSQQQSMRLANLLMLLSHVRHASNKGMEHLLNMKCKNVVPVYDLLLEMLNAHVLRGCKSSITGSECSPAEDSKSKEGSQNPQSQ
In short: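 qHTS in ER-beta-UAS-bla HEK293T cells: 6 hr settling, then 16 hr compound at 37C, then LiveBLAzer substrate 2 h at RT before fluorescence reading.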

[3] = target: Estrogen receptor beta (Homo sapiens) (UniProt Q92731); test: qHTS assay to identify small molecule antagonists of the estrogen receptor beta (ER-beta) signaling pathway (AID 1259378; active = well fitted inhibition curve with a large enough effect in the signal ratio in the repeat runs, not every such curve was filed as active; the % refers to the signal ratio); settings: ER-beta-UAS-bla HEK293T, beta-lactamase FRET ratio, 16 h; series mostly up to 92.4 µM
In short: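 Antagonist mode: compounds added to beta-lactamase reporter HEK293T ER-beta-UAS cells stimulated with E2 (1nM final), 16 hr at 37C. LiveBLAzer B/G FRET substrate, 2 hours room temperature, fluorescence read-out.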

[4] = qHTS assay to identify small molecule agonists of the androgen receptor (AR) signaling pathway in the presence of an antagonist - cell viability counter screen (AID 1259379; active = well fitted curve in the direction sought with a large enough effect in the repeat runs; an effect the other way counts as inactive or inconclusive;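 also: MDA-kb2 human breast cancer cells carrying an MMTV luciferase reporter; nearly all actives have a fitted effect of over 25% in size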); settings: MDA-kb2 viability, CellTiter-Fluor, 16 h; series mostly up to 92.4 µM
In short: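 Cytotoxicity counter-screen run in the same wells as the nilutamide-challenged (3.0 µM final) AR agonist assay in MDA-kb2 cells. Compounds tested at 15 concentrations for 16 h, 37 °C without CO2; CellTiter-Fluor fluorescence read.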

[5] = qHTS assay to identify small molecule antagonists of the estrogen receptor beta (ER-beta) signaling pathway - cell viability counter screen (AID 1259382; active = well fitted curve in the direction sought with a large enough effect in the repeat runs; an effect the other way counts as inactive or inconclusive;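 also: HEK293T cells carrying ER-beta-UAS-bla reporter stimulated with estradiol; nearly all actives have a fitted effect of over 55% in size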); settings: ER-beta-UAS-bla HEK293T viability, CellTiter-Glo luminescence, 16 h; series mostly up to 92.4 µM
In short: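 Cytotoxicity was measured in the same wells by CellTiter-Glo luminescence after 30 min at room temperature. Cells were ER-beta-bla HEK293T in charcoal-stripped serum, given compound together with 1 nM E2 and incubated 16 h at 37C.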

[6] = qHTS assay to identify small molecule agonists of the estrogen receptor alpha (ER-alpha) signaling pathway in the presence of an antagonist - cell viability counter screen (AID 1259386; active = well fitted curve in the direction sought with a large enough effect in the repeat runs; an effect the other way counts as inactive or inconclusive; also: nearly all actives have a fitted effect of over 30% in size); settings: VM7Luc4E2 viability, CellTiter-Fluor fluorescence, 22 h; series mostly up to 92.4 µM
In short: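 Compounds tested at 15 concentrations for 22 h at 37C alongside 10.0nM (final) ICI-182,780 antagonist, in VM7Luc4E2 cells grown in phenol red-free, charcoal-stripped medium. Viability read by CellTiter-Fluor fluorescence after 1 h reagent incubation.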

[7] = target: Progesterone receptor (Homo sapiens) (UniProt P06401); test: qHTS assay to identify small molecule agonists of the progesterone receptor (PR) signaling pathway (AID 1346784); settings: PR-UAS-bla HEK293T, beta-lactamase FRET ratio, 16 h; series mostly up to 92.4 µM; also: nearly all actives have a fitted effect of over 30% in size
Progesterone receptor (Homo sapiens), sequence (P06401 whole entry, looked up): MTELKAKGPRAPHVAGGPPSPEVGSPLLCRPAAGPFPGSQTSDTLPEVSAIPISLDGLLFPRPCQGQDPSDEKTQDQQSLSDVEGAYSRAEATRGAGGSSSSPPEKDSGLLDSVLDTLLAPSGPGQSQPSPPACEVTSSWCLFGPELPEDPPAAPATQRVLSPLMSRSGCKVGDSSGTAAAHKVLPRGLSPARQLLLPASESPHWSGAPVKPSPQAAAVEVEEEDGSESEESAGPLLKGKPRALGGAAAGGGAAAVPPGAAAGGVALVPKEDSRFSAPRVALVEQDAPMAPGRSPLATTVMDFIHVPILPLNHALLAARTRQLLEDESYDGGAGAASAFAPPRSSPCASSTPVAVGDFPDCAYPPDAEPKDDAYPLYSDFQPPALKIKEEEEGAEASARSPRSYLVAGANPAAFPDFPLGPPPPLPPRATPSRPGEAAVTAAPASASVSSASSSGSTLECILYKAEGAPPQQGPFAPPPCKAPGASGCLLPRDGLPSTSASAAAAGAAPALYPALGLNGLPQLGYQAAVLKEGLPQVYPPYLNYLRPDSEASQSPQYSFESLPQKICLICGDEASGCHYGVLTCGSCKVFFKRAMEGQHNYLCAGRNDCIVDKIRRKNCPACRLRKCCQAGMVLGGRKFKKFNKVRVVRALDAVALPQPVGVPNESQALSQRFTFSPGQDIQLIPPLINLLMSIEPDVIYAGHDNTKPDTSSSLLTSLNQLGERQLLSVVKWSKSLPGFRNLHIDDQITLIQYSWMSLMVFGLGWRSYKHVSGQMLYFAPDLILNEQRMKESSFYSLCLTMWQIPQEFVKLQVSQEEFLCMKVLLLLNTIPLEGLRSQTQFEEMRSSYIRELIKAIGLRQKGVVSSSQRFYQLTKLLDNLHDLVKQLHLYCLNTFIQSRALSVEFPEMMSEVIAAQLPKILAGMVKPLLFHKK
In short: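 Fluorescence from LiveBLAzer B/G FRET substrate cleavage (2 hr, RT) reported PR activation in PR-UAS-bla HEK 293T cells treated 16 hr at 37C/5% CO2 with compounds; medium contained 2% charcoal-stripped FBS.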

[8] = target: Progesterone receptor (Homo sapiens) (UniProt P06401); test: qHTS assay to identify small molecule antagonists of the progesterone receptor (PR) signaling pathway (AID 1346795; active = well fitted inhibition curve with a large enough effect in the signal ratio in the repeat runs, not every such curve was filed as active; the % refers to the signal ratio); settings: PR-UAS-bla HEK293T, beta-lactamase FRET ratio, 16 h; series mostly up to 92.4 µM
In short: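 Fluorescence intensity measured 2 hr after adding beta-lactamase FRET substrate to PR-UAS-bla HEK293T cells that had been co-treated 16 hr with compound and 1 nM R5020 (final concentration) in 2% charcoal-stripped FBS.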

[9] = qHTS assay to identify small molecule antagonists of the progesterone receptor (PR) signaling pathway - cell viability counter screen (AID 1346798; active = well fitted curve in the direction sought with a large enough effect in the repeat runs; an effect the other way counts as inactive or inconclusive; also: nearly all actives have a fitted effect of over 50% in size); settings: PR-UAS-bla HEK293T viability, CellTiter-Glo luminescence, 16 h; series mostly up to 92.4 µM
In short: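 CellTiter-Glo luminescence; PR-UAS-bla HEK293T, 3,000 cells/well; compound + R5020, 16 hr, 37C/5% CO2; 30 min RT before read.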

[10] = qHTS assay to identify small molecule agonists of the progesterone receptor (PR) signaling pathway - cell viability counter screen (AID 1346799); settings: PR-UAS-bla HEK293T viability, CellTiter-Glo luminescence, 16 h; series mostly up to 92.4 µM; also: nearly all actives have a fitted effect of over 45% in size
In short: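 In parallel with the beta-lactamase readout, cytotoxicity toward PR-UAS-bla HEK293T cells was measured by CellTiter-Glo luminescence following 16 hr compound incubation in 2% charcoal-stripped FBS medium.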

[11] = qHTS assay to identify small molecule antagonists of the TGF-beta/Smad signaling pathway - cell viability counter screen (AID 1346824; active = well fitted curve in the direction sought with a large enough effect in the repeat runs; an effect the other way counts as inactive or inconclusive; also: nearly all actives have a fitted effect of over 50% in size); settings: SBE-bla HEK293T viability, CellTiter-Glo luminescence; series mostly up to 76.8 µM
In short: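 Cytotoxicity counter-screen run in the same wells as the beta-lactamase Smad reporter read: CellTiter-Glo luminescence after 30 min at room temperature. HEK 293T SBE-bla cells had 5 hr compound exposure at 37 C with TGF-beta1 (0.25 ng/mL stock).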

[12] = qHTS assay to identify small molecule agonists of the TGF-beta/Smad signaling pathway - cell viability counter screen (AID 1346829; active = well fitted curve in the direction sought with a large enough effect in the repeat runs; an effect the other way counts as inactive or inconclusive; also: top concentration of the series differs between compounds; nearly all actives have a fitted effect of over 45% in size); settings: SBE-bla HEK293T viability, CellTiter-Glo luminescence, 5 h; series mostly up to 76.8 µM
In short: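 Tox21 qHTS format: SBE-bla HEK 293T cells treated with DMSO-dissolved compounds for 5 hr; CellTiter-Glo luminescence after 30 min at room temperature.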

[13] = qHTS assay to identify small molecule agonists of the TGF-beta/Smad signaling pathway (AID 1346859; active = well fitted activation curve with a large enough effect in the signal ratio in the repeat runs, not every such curve was filed as active; the % refers to the signal ratio); settings: SBE-bla HEK293T, TGF-beta/Smad beta-lactamase reporter, 5 h; series mostly up to 76.8 µM
In short: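 After overnight seeding, SBE-bla HEK 293T cells are dosed with compounds in DMSO and kept 5 hr at 37 C, 5% CO2. LiveBLAzer-type FRET substrate is then applied for 2 hr at room temperature.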

[14] = target: Thyrotropin-releasing hormone receptor (Homo sapiens) (UniProt P34981); test: qHTS assay to identify small molecule antagonists of the thyrotropin-releasing hormone receptor (TRHR) signaling pathway (AID 1346877; active = well fitted inhibition curve with a large enough effect in the repeat runs, not every such curve was filed as active); settings: TRHR-HEK293, TRH-induced calcium fluorescence, antagonist mode; series mostly up to 51.3 µM
Thyrotropin-releasing hormone receptor (Homo sapiens), sequence (P34981 whole entry, looked up): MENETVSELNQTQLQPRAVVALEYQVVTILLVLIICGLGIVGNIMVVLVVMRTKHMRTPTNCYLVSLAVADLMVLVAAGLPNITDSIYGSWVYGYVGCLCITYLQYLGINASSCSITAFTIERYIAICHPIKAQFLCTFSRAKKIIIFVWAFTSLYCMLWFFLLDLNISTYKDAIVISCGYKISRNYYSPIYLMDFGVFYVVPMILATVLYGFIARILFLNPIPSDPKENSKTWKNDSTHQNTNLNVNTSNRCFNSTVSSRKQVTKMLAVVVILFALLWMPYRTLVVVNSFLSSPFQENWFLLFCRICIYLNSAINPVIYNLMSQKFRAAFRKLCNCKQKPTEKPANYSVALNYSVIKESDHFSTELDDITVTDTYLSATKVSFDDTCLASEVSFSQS
In short: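 Antagonist mode: after a 5 min room-temperature compound exposure, cells were stimulated with 1 nM (final) TRH. Dye-loaded TRHR-HEK293 cells were used, and calcium-dependent fluorescence was followed for 3 min, with 15-point titrations run in triplicate.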

[15] = target: Thyrotropin-releasing hormone receptor (Homo sapiens) (UniProt P34981); test: qHTS assay to identify small molecule agonists of the thyrotropin-releasing hormone receptor (TRHR) signaling pathway (AID 1346891); settings: TRHR-HEK293 calcium fluorescence, agonist mode; series mostly up to 57.6 µM;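 also: HEK293 cells expressing TRHR with calcium dye readout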
In short: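 Compounds were tested as agonists at 15 concentrations, in triplicate, on TRHR-Hek293 cells; calcium-sensitive dye fluorescence was recorded for 3 min following addition.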

[16] = target: Estrogen receptor (Homo sapiens) (UniProt P03372); test: qHTS assay to identify small molecule agonists of the estrogen receptor alpha (ER-alpha) signaling pathway in the presence of an antagonist (AID 1259383); settings: VM7Luc4E2 cells, ERE-luciferase, +ICI-182,780, 22 h; series mostly up to 92.4 µM; also: top concentration of the series differs between compounds; nearly all actives have a fitted effect of over 15% in size
Estrogen receptor (Homo sapiens), sequence (P03372 whole entry, looked up): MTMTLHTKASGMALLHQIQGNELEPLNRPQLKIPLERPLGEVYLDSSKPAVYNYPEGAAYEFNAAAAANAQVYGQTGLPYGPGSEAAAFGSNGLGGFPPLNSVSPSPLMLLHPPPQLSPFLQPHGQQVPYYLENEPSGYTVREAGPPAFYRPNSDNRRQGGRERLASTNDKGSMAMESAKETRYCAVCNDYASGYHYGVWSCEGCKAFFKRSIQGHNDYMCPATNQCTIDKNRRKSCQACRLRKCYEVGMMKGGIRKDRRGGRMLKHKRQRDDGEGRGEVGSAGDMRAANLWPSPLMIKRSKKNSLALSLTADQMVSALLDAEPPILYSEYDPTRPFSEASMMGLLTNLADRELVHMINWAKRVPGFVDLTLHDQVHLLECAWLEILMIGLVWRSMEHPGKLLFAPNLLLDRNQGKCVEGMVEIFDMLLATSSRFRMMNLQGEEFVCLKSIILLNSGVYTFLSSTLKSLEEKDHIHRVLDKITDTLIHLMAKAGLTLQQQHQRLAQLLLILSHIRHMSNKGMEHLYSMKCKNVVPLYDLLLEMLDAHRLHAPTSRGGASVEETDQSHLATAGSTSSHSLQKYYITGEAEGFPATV
In short: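 Agonist-mode confirmation run in the presence of 10.0nM (final) ICI-182,780 antagonist. The reporter was ERE-driven luciferase in VM7Luc4E2 cells, grown in charcoal-stripped serum. Cells were exposed to 15-concentration compound series for 22hr, then ONE-Glo luminescence was read.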

[17] = qHTS assay to identify small molecule agonists or antagonists of the thyroid stimulating hormone receptor (TSHR) signaling pathway - wild type cell line counter screen (AID 1259384); settings: HEK293 wild type, cAMP HTRF counter-screen, hits give high values; series mostly up to 92.4 µM
In short: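 Counter screen in untransfected Hek293: compounds (15-point titration, triplicate) plus phosphodiesterase inhibitor Ro20-1724 added after 18 h plating; 30 min RT. Intracellular cAMP via competitive d2/cryptate immunoassay, 1 h incubation.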

[18] = target: Thyrotropin receptor (Homo sapiens) (UniProt P16473); test: qHTS assay to identify small molecule antagonists of the thyroid stimulating hormone receptor (TSHR) signaling pathway (AID 1259385); settings: TSHR-HEK293 cAMP HTRF, TSH-stimulated antagonist mode; series mostly up to 92.4 µM; also: nearly all actives have a fitted effect of over 20% in size
Thyrotropin receptor (Homo sapiens), sequence (P16473 whole entry, looked up): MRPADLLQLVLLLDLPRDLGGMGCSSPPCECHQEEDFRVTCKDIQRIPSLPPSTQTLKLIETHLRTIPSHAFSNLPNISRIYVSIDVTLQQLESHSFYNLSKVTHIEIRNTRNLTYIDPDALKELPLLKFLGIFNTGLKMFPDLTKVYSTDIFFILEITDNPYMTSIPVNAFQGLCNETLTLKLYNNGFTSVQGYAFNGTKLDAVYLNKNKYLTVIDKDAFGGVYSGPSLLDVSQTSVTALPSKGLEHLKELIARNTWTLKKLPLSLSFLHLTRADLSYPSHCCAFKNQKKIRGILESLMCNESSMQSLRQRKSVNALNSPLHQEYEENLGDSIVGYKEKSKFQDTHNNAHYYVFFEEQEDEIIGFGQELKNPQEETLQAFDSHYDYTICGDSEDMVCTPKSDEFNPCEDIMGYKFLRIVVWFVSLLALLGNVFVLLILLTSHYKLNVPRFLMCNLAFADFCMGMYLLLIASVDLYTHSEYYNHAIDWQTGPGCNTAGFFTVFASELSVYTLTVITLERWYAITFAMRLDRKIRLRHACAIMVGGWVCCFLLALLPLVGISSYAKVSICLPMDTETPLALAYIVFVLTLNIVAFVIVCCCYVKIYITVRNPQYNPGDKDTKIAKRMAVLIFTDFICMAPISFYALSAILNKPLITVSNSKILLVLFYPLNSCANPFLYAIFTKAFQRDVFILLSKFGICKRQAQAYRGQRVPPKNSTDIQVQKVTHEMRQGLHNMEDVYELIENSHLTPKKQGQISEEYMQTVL
In short: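 Antagonist mode: compound-treated TSHR-expressing HEK293 cells were stimulated with 1.5 ng/mL TSH (final) in presence of Ro20-1724 for 30 min at RT. HTRF cAMP detection after 1 h; each compound tested at 15 concentrations, triplicate.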

[19] = qHTS assay to identify small molecule agonists of the estrogen receptor beta (ER-beta) signaling pathway - cell viability counter screen (AID 1259380; active = well fitted curve in the direction sought with a large enough effect in the repeat runs; an effect the other way counts as inactive or inconclusive; also: nearly all actives have a fitted effect of over 30% in size); settings: ER-beta-bla HEK293T viability, CellTiter-Glo luminescence, 16 h; series mostly up to 92.4 µM
In short: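 Cell viability counter screen: CellTiter-Glo luminescence (30 min, room temperature) measured in the same wells as the beta-lactamase readout, after 16 hr compound exposure at 37C of ER-beta-bla HEK293T cells in 2% charcoal-stripped FBS medium.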

[20] = target: Androgen receptor (Homo sapiens) (UniProt P10275); test: qHTS assay to identify small molecule agonists of the androgen receptor (AR) signaling pathway in the presence of an antagonist (AID 1259381); settings: MDA-kb2 MMTV-luciferase, AR agonist + nilutamide, 16 h; series mostly up to 42.5 µM; also: nearly all actives have a fitted effect of over 15% in size
Androgen receptor (Homo sapiens), sequence (P10275 whole entry, looked up): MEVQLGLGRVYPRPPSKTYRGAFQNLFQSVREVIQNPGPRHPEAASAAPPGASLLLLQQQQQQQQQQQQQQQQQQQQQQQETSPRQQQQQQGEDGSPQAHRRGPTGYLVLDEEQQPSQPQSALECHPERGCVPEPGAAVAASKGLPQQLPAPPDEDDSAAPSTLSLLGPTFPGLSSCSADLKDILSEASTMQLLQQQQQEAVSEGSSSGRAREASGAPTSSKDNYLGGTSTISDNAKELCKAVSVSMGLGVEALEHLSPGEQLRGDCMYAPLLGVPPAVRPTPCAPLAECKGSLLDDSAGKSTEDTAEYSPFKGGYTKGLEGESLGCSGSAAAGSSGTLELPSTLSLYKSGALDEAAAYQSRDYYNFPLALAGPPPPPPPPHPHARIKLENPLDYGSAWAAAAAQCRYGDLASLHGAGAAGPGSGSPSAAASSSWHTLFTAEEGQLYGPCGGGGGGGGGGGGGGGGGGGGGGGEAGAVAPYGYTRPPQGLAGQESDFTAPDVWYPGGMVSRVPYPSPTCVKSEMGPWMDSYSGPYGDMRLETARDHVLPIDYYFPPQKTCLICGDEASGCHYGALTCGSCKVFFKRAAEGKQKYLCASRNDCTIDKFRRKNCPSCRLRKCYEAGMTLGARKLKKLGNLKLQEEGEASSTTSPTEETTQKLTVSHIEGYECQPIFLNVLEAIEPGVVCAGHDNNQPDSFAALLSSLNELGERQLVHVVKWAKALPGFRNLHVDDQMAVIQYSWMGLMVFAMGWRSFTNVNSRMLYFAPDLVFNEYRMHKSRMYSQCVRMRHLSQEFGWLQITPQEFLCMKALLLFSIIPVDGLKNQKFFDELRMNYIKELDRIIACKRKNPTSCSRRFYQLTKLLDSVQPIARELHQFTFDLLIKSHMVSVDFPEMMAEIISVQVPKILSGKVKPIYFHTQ
In short: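 Agonist-mode confirmation run against 3.0 uM final nilutamide: compounds titrated at 15 concentrations onto MDA-kb2 MMTV-luciferase reporter cells. Luminescence measured with ONE-Glo following 16 hr incubation, 37C, 0% CO2.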
% is scaled to controls: 0 for no effect and ±100 for the full control effect.

CCN1CCOCC1
inactive: Potency [1] | Potency [2] | Potency [3] | Potency [4] | outcome [5] | Potency [6] | Potency [7] | Potency [8] | Potency [9] | Potency [10] | outcome [11] | outcome [12] | outcome [13] | outcome [14] | Potency [15]

CCCCCCCCCCOc1cc2c(=O)c(C(=O)OCC)c[nH]c2cc1OCC
inactive: activity change, negative = inhibition [1] 27.8% [at 8.39 µM] | activation [2] -0.652% [at 8.39 µM] | activity, negative = inhibition [3] 11.6% [at 8.39 µM] | activity change, negative = cytotoxicity [4] 0.727% [at 8.39 µM] | activity change, negative = cytotoxicity [5] 5.47% [at 8.39 µM] | activation [16] 0.417% [at 8.39 µM] | cAMP activity change [17] -4.45% [at 8.39 µM] | activity change, negative = inhibition [18] 0.172% [at 8.39 µM] | activity change, negative = cytotoxicity [6] -3.47% [at 8.39 µM] | activity change, negative = inhibition [8] -0.779% [at 8.39 µM] | activity change, negative = cytotoxicity [9] 1.18% [at 8.39 µM] | activity change, negative = cytotoxicity [10] -5.75% [at 8.39 µM] | viability change, negative = cytotoxic [11] 0.981% [at 6.97 µM] | activity change, negative = cytotoxicity [12] 0.83% [at 6.97 µM] | activation [13] 0.379% [at 6.97 µM] | activity, negative = inhibition [14] 0.403% [at 4.65 µM] | activation [15] 0.481% [at 5.23 µM]

CCOc1ccccc1OCC
inactive: Potency [1] | Potency [2] | Potency [4] | Potency [19] | outcome [5] | outcome [17] | outcome [18] | Potency [6] | Potency [7] | Potency [8] | Potency [9] | Potency [10] | outcome [11] | outcome [12] | outcome [13]

C=CN1CCCCCC1=O
inactive: Potency [1] | Potency [2] | Potency [3] | Potency [4] | outcome [5] | outcome [17] | outcome [18] | Potency [6] | Potency [7] | Potency [8] | Potency [9] | Potency [10] | outcome [11] | outcome [12] | outcome [13] | outcome [14] | Potency [15]

CC(C)NNC(=O)c1ccncc1
inactive: Potency [1] | Potency [4] | Potency [19] | Potency [20] | outcome [5] | outcome [17] | outcome [18] | Potency [6] | Potency [7] | Potency [8] | Potency [9] | Potency [10] | outcome [11] | outcome [12] | outcome [13]

Cc1ccc(C(=O)c2ccccc2)cc1
inactive: Potency [1] | Potency [2] | Potency [19] | Potency [20] | outcome [5] | outcome [16] | outcome [17] | outcome [18] | Potency [6] | Potency [7] | Potency [8] | Potency [9] | Potency [10] | outcome [11] | outcome [12] | outcome [13] | outcome [14] | Potency [15]

Cc1onc(-c2c(Cl)cccc2Cl)c1C(=O)Cl
inactive: Potency [1] | Potency [2] | Potency [4] | Potency [20] | outcome [5] | outcome [16] | outcome [17] | outcome [18] | Potency [6] | Potency [7] | Potency [8] | Potency [9] | Potency [10] | outcome [11] | outcome [12] | outcome [13] | outcome [14] | Potency [15]

CCCCS(=O)(=O)N[C@@H](Cc1ccc(OCCCCC2CCNCC2)cc1)C(=O)O
inactive: Potency [1] | Potency [4] | Potency [19] | Potency [20] | outcome [5] | outcome [16] | outcome [17] | outcome [18] | Potency [6] | Potency [7] | Potency [8] | Potency [9] | Potency [10] | outcome [11] | outcome [12] | outcome [13] | outcome [14] | Potency [15]
